From PubChem BioAssay (NCI)
Compounds without any hit were thinned out: in the full panel of roughly 83,000, 20% have a hit.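 How to read the values: 0–100, growth inhibition (40 = 60% inhibited); 0, no net growth; -100 to 0, cell death (-40 = 40% of starting cells died; -100 = all dead).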 Active and inactive are the calls of the source. Rule for the calls: active = growth percent below 10; inactive = the rest.

What follows are molecules tested on MDA-MB-468 breast (assay: NCI-60 one-dose screen, 48 h (100 = growth as untreated, 0 = no growth, -100 = all killed)). Settings: 10 µM unless noted.

Row | SMILES | growth
1 | CCOC(=O)c1coc(C(=O)OCC)c1C(=O)OCC | 107% (inactive)
2 | CCc1nc(C)cn1C(=O)OCc1nc2nc(Cl)nc(N3CCOCC3)c2[nH]1 | -54.6% (active)
3 | C=C1C(=O)O[C@H]2[C@H]1CC/C(COC(=O)/C=C\C(=O)NCc1ccc(Cn3c(=O)sn(CCCI)c3=O)cc1)=C\CC[C@@]1(C)O[C@@H]21 | -82.1% (active)
4 | COc1ccccc1N1C(=N)S/C(=C\c2ccc(OCc3ccccc3F)cc2)C1=O | 5.85% (active)
5 | CC1CC(O)CC(C)(C)C1.CC1CC(O)CC(C)(C)C1.CC1CC(O)CC(C)(C)C1.CC1CC(O)CC(C)(C)C1.[Ti] (stereo unspecified) | 115% (inactive)
6 | CCN(CC)CCOC(=O)c1ccc(NC(=O)Nc2cccc(Cl)c2)cc1 | 103% (inactive)
7 | CCn1cc(/C=C2\Oc3cc(OCC#N)ccc3C2=O)c2cc(OC)ccc21 | 20% (inactive)
8 | O=C(CCCCCCN1CC(=O)N2[C@@H](c3ccccc3Br)c3[nH]c4ccccc4c3C[C@H]2C1=O)NO | 36.2% (inactive)
9 | CN1CCN(CCCOc2ccc3ncnc(Nc4ccc(Oc5cccc(F)c5)c(Cl)c4)c3c2)CC1 | -66% (active)
10 | O=C(CC1Sc2ccccc2NC1=O)NNc1ccc(F)cc1 (stereo unspecified) | 92.7% (inactive)
11 | CC(=O)N1N=C(c2ccc(Cl)cc2)CC1c1c(C)nn(-c2ccccc2)c1N(C)Cc1ccccc1 (stereo unspecified) | 58.9% (inactive)
12 | O/N=C1\c2ccccc2-c2ccc(Br)cc21 | 108% (inactive)
13 | Cc1cccc(/C=N/Nc2cc(C)c3cccc(C)c3n2)n1 | 88.7% (inactive)
14 | CC1CCC(C(C)(C)[N+](C)(C)C)CC1 (stereo unspecified) | 120% (inactive)
15 | Cc1cc(Nc2ccc(F)cc2)nc(N2CCN(c3ccnc4cc(Cl)ccc34)CC2)n1 | 17.6% (inactive)
16 | CCC1(C(C)C)NC(=O)NC1=O (stereo unspecified) | 98.5% (inactive)
17 | Nc1ccc(C(=O)Nc2cccc(C(=O)Nc3ccc4c(O)c(N=Nc5ccc(N=Nc6ccc(S(=O)(=O)O)cc6)cc5)c(S(=O)(=O)O)cc4c3)c2)cc1 | 100% (inactive)
18 | CCOC(=O)CSc1nc2sc3c(c2c(=O)n1-c1ccccc1)CCCCC3 | 122% (inactive)
19 | O=C1c2ccccc2C(=O)c2c1oc1oc3c(c(=O)c21)c(=O)n(-c1ccccc1)c1ccccc31 | -27.3% (active)
20 | COc1ccc(C2[C@@H](c3ccccc3)C(=O)N2c2cc(OC)c(OC)c(OC)c2)cc1F (stereo partly specified) | -4.41% (active)
21 | Fc1cccc(CNc2c3ccccc3nc3ccccc23)c1F | 22% (inactive)
22 | COc1cc2c(c(OC)c1OC)-c1ccc(OC)c(=O)cc1[C@@H](NC(=O)CCl)CC2 | -5.69% (active)
23 | COc1cc(/C=C/c2cc(/C=C/c3ccc(O)c(OC)c3)n(C(=O)c3ccc(Cl)cc3)n2)ccc1O | 1.45% (active)
24 | O=C(O)[C@@H]1c2ccccc2-c2ccccc2[C@H]1C(=O)O | 97.5% (inactive)
25 | C[C@@H]1C=C2C(=O)O[C@@H]3CC[C@H](C1)[C@]23O | 11.4% (inactive)
26 | O=C(Nc1ccc(Oc2cccc(F)c2)c(Cl)c1)c1cnccn1 | 0.0833% (active)
